Compound activity deposited in PubChem BioAssay by National Center for Advancing Translational Sciences (NCATS).
A selection: hits, their analogues and other compounds. The true share with any hit is near 11%.
ALDH1A1 block = qHTS Assay for Inhibitors of Aldehyde Dehydrogenase 1 (ALDH1A1). Potency, µM (series often up to 75.3 µM), for inactives: at the highest dose activity, negative = inhibition, actives largely listed as inhibitors. 220,000 tested, 7.3% active. Aldehyde dehydrogenase 1A1 (Homo sapiens), P00352. Purified ALDH1A1, NADH fluorescence, propionaldehyde substrate;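 also: potency is read from the fitted curve at half-maximal effect; plate controls were no enzyme wells and a reference inhibitor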
Target sequence (P00352 whole entry, looked up): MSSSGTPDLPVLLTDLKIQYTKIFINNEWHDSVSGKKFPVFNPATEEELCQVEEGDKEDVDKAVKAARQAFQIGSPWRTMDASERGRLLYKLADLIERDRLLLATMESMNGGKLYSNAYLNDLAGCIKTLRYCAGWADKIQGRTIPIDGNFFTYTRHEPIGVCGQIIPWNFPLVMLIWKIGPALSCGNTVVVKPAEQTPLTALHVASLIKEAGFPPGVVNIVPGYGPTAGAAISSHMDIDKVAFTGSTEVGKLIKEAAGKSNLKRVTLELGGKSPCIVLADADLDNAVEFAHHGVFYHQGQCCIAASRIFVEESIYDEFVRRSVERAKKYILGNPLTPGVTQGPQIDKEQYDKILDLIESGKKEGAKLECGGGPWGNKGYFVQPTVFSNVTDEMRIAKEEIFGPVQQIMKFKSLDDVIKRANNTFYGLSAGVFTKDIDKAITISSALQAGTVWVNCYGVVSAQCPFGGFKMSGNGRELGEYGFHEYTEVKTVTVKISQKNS
PNC inhibitor = High Content Assay for Compounds that inhibit the Assembly of the Perinucleolar Compartment; activity change (PNC), negative = inhibition, % at 10 µM; PC3M PTB-GFP, PNC prevalence imaging, 16 h; active compounds read low; 140,000 tested, 3.1% active;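 active = readout at or below -70, meaning at least 70% loss of cells showing the perinucleolar compartment, a nuclear body marking cancer cells; inconclusive = readout between -30 and a set limit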;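 also: plate controls were DMSO wells for no effect and camptothecin positive control wells for full effect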
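Read-out is percentage of cells bearing a perinucleolar compartment, from automated 20x imaging of fixed, Hoechst-stained PC3M PTB-GFP cells. Cells were seeded 4 h, then exposed 16 h to compound (23 nl of library stock) in duplicate plates.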
HPGD block = qHTS Assay for Inhibitors of HPGD (15-Hydroxyprostaglandin Dehydrogenase) | 15-hydroxyprostaglandin dehydrogenase [NAD(+)] (Homo sapiens), P15428 | purified HPGD, NADH fluorescence kinetic, PGE2 substrate | Potency, µM, for inactives: at the highest dose activity change, negative = inhibition, most hits filed as inhibitors | 150,000 tested, 4.3% active; also: potency is read from the fitted curve at half-maximal effect
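20 nM HPGD preincubated 15 min at room temperature with compound in 50 mM Tris-HCl pH 8, 0.01% Tween 20. Started with 1 mM NAD+ and 30 uM prostaglandin E2; NADH fluorescence (360/450 nm) read 5 times over 30-s intervals, last minus first.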
Active calls of the source: *; ? = inconclusive; . = not tested or not shown; [ ] = dose if it differs, or a comment. Unless noted, calls follow the shape of the dose curve; as a rule, active = well fitted inhibition curve with a large enough effect (not every such curve was filed as active); inconclusive = small, poorly fitted or top-dose-only effect, or another doubt; inactive = no such curve, though single readings can be large or run the other way. Unless noted, % is scaled to controls: 0 for no effect and ±100 for the full control effect.

SMILES	ALDH1A1 block	PNC inhibitor	HPGD block
Cc1ccc(-c2csc3nnc(SCC(=O)N4CCN(Cc5ccccc5)CC4)n23)cc1	14µM*	17	-12%
CCOC(=O)c1c(NC(=O)c2noc(C)c2[N+](=O)[O-])sc(C(C)=O)c1C	25µM*	.	.
OCCN(CC(O)Cn1ccc2ccccc21)CC(O)Cn1ccc2ccccc21 (configuration not stated)	28µM*	-13	-4%
COc1ccc(C(=O)NC(=S)Nc2ccc3c4c(cccc24)CC3)cc1OC	13µM*	?	-15%
COCC(O)CSc1c([N+](=O)[O-])nc(C)n1Cc1ccc(OC)c([N+](=O)[O-])c1 (configuration not stated)	25µM*	?	-4%
O=C(CNC(=O)c1cccc(F)c1)N/N=C/c1cc(Br)ccc1OC(=O)/C=C/c1ccco1	?	-81*	-16%
O=S(=O)(Nc1cc(S(=O)(=O)N2CCOCC2)ccc1N1CCOCC1)c1ccc2c(c1)OCCO2	-1%	.	.
CN(C)/C=C/c1oc2ccc(O)cc2c1[N+](=O)[O-]	15%	.	.
Cc1ccc(C(=O)NCCSc2snnc2C)cc1	?	34	-22%
O=C(NCCc1c[nH]c2ccc(Cl)cc12)c1cccnc1	11%	?	16µM*
CCn1c(CNc2nc(-c3ccccc3)cs2)nnc1SCC(=O)NCc1ccco1	28µM*	12	?
O=C1C[C@H]2C(=O)[C@@H]1[C@@H](C(=O)O)[C@H]2C(=O)O	8%[13.5 µM]	.	-6%
CSc1nc(-c2ccco2)nn1S(=O)(=O)c1ccc(C)cc1	?	10	?
C=CCN(CC=C)S(=O)(=O)c1ccc(NC(=S)NC(=O)/C=C/c2ccc(C)cc2)cc1	-4%	-29	-13%
Cc1ccc(CSCC(=O)N2CCOCC2)cc1	25µM*	-13	-14%
C/C(CCC(=O)O)=N/Nc1ccc([N+](=O)[O-])cc1[N+](=O)[O-]	-8%	-87*	-11%
Cc1ccc(-n2c(CCC(=O)O)ccc2-c2cccs2)cc1	?	?	-20%
COc1ccc(CSc2nnc(C)n2N)cc1Br	15%	?	-5%
COc1ccc(C)cc1N1C(=N)/C(=C2/Nc3ccccc3S2)C(c2ccccc2)C1=O (configuration not stated)	?	27	-15%
O=C(c1ccco1)N1CCC[C@@]2(CCN(Cc3ccccc3)C2)C1	-12%	.	-6%
O=C(Nc1ccc(S(=O)(=O)N2CCOCC2)cc1)C1COc2ccccc2O1 (configuration not stated)	1%	?	5%
COC(=O)c1cc(NS(=O)(=O)c2ccc(N3CCOCC3)c(N)c2)cc(C(=O)OC)c1	6%	-15	-19%
COc1ccccc1CCn1c(=O)c(-c2ccc(F)c(F)c2)nc2cncnc21	3%	.	.
O=C1NC[C@H](c2ccccc2)N1	-9%	.	-16%
O=[N+]([O-])c1cc2c(cc1[N+](=O)[O-])OCCOCCOCCOCCO2	-2%	.	.
SMILES	ALDH1A1 block	PNC inhibitor	HPGD block
O=C(c1ccco1)N1CCC[C@@]2(CCN(c3ncccn3)C2)C1	?	.	-18%
O=C(NCc1ccc(F)cc1)C(=O)Nc1nc(C23CC4CC(CC(C4)C2)C3)cs1	-5%	3	-25%
CSc1ncccc1C(=O)OCC(=O)c1cc2ccccc2o1	-11%	9	-12%
O=C(N/N=C/c1ccccn1)c1[nH]c2ccc([N+](=O)[O-])cc2c1-c1ccccc1	4.5µM*	.	.
CCC(C)CCCCC(=O)N[C@@H](CCN)C(=O)N[C@H](C(=O)N[C@@H](CCN)C(=O)N[C@H]1CCNC(=O)C([C@@H](C)O)NC(=O)[C@@H](CCN)NC(=O)[C@H](CCN)NC(=O)[C@H](CC(C)C)NC(=O)[C@@H](CC(C)C)NC(=O)[C@H](CCN)NC1=O)[C@@H](C)O (some centres not stated)	-3%	.	-5%
CC(=O)CSc1nc(-c2cccs2)c(C#N)c(=O)[nH]1	-8%	.	.
S=c1nc(C2CCCCC2)[nH]c2ccccc12	3%	.	.
O=C(Oc1ccccc1)N1CCC2(CCCN(c3ccccc3)C2)CC1	1%	.	-9%
COc1ccc(C2CC(=O)N3C(=C2C#N)SCC3(O)c2ccccc2)cc1 (configuration not stated)	?	8	-19%
N=c1c2c(-c3ccccc3)c(-c3ccccc3)n(Cc3ccco3)c2ncn1CCCn1ccnc1	4%	-98*	6%
COc1ccc([N+](=O)[O-])cc1NC(=O)c1ccc(-n2nc(C)cc2C)cc1	2%	.	.
Cc1cc2ccccc2n1CCNC(=O)c1ccccc1	?	68	-20%
CC(=O)Nc1cccc(NC(C)=O)n1	7%	-119*	-11%
COc1ccc(OC)c(N=CC2=C(O)CC(C)(C)CC2=O)c1	13µM*	-29	-20%
O=S(=O)(NCC1CCCO1)c1ccc2oc3ccc(S(=O)(=O)NCC4CCCO4)cc3c2c1 (configuration not stated)	-1%	?	-22%
C=CCOc1cccc(NC(=O)c2ccccc2SC)c1	-8%	.	.
Cc1cc(C)c2cc3c(N)c(C(=O)N4CCc5ccccc5C4)sc3nc2c1	4%	?	7.1µM*
CCOc1ccccc1CNC(=O)C1CCN(C(=O)c2sccc2-n2cccc2)CC1	0.63µM*	-1	-12%
CC1(C)CC(=O)C2=C(C1)NC(=O)CC2c1ccccc1F (configuration not stated)	-3%	29	-11%
Cc1ccc(S(=O)(=O)N(C(=O)c2ccncc2)c2ccc(OC(=O)c3ccncc3)c3ccccc23)cc1	4µM*	8	20µM*
c1ccc(C(c2ccccc2)N2CCN(Cc3nnnn3C3CCCC3)CC2)cc1	11µM*	-82*	-4%
CN(C)C(=S)c1ccc(N(C)C)cc1	0.79µM*	.	.
O=C(NCc1cccs1)c1nc2c(nnn2Cc2ccc(F)cc2)c(=O)[nH]1	-1%	-21	14µM*
NC(=O)C1CCN(CC(=O)Nc2cccc(C(=O)Nc3cccc(C(F)(F)F)c3)c2)CC1	26%	-24	-15%
CC1(C)CC(=O)C2=C(C1)OC(N)=C(C#N)C2C1C=CCCC1 (configuration not stated)	4µM*	?	-25%
SMILES	ALDH1A1 block	PNC inhibitor	HPGD block
CC(=O)Oc1ccc(C(=O)Cc2ccccn2)c(O)c1	8%	?	-8%
CCC1(C)COC(C)(CC(=O)NNC(=O)Nc2ccccc2)OC1 (configuration not stated)	13%	.	.
O=C(NCc1cccs1)C(=O)NCC1OCCCN1S(=O)(=O)c1cccs1 (configuration not stated)	14µM*	.	.
COc1cc2nc(CN3CCC(C(O)(c4ccccc4)c4ccccc4)CC3)[nH]c(=O)c2cc1OC	5%	.	.
COc1ccc(OC)c(-c2nnc(SCC(=O)N3CCCc4ccccc43)o2)c1	?	20	?
Cc1onc(-c2c(F)cccc2Cl)c1C(=O)N1CCOC12CCCCC2	-3%	.	.
